Results: the supplement of paper PMC5641865, “A screen for kinase inhibitors identifies antimicrobial imidazopyridine aminofurazans as specific inhibitors of the Listeria monocytogenes PASTA kinase PrkA” (The Journal of Biological Chemistry, 2017)
± gives the standard deviation of the averaged measurements.

These molecules were tested on Listeria monocytogenes 10403S (assay: growth inhibition relative to ceftriaxone-alone control; higher = stronger potentiation of ceftriaxone growth inhibition). Settings: 10 µM; ceftriaxone 1 ug/ml; 12 h.
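Further: End-point A600 read in BHI broth at 37 °C with 2% DMSO, inhibition computed as (1 − OD with compound plus ceftriaxone ÷ OD with ceftriaxone only) × 100.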

Compound	growth inhibition
Cc1ccc2c(-c3ccnc(Nc4cccc(C(F)(F)F)c4)n3)c(-c3ccccc3)nn2n1	-3.53 ± 4.7%
CN(c1ccc(NC(=O)Nc2ccc(OC(F)(F)F)cc2)cc1)c1ccnc(Nc2cccc(S(N)(=O)=O)c2)n1	-3.28 ± 2%
COc1cc(Nc2ncc3c(C)nc(-c4cccc(Oc5ccccc5)c4)n3n2)cc(OC)c1OC	-18.3 ± 17%
COc1ccc(COc2ccc(Cc3cnc(N)nc3N)cc2OC)cc1	63.8 ± 9.7%
NC(=O)c1ccc2c(-c3ccnc(NCCCO)n3)c(-c3ccc(F)cc3)nn2c1	-7.27 ± 16%
CCN(CC)CCCCNc1ncc2cc(-c3cc(OC)cc(OC)c3)c(NC(=O)NC(C)(C)C)nc2n1	23.2 ± 6.8%
C[C@@H](Oc1cc(-n2cnc3ccc(OCC4CCN(C)CC4)cc32)sc1C(N)=O)c1ccccc1Cl	-2.37 ± 3%
CCn1c(N)c(C(=O)NC)c(=O)c2ccc(C#CC(C)(O)COC)nc21 (stereo not drawn)	2.07 ± 6.6%
CC1=C(C(=O)Nc2ccc3[nH]ncc3c2)C(c2ccc(F)cc2)NC(=O)N1 (stereo not drawn)	2.29 ± 1.7%
Cc1ccc(NC(=O)c2ccnc(N3CCCC3)c2)cc1-c1ccc(C(=O)NCC2CC2)cc1	-0.943 ± 1.3%
COc1cc(Nc2ncc(F)c(Nc3ccc4c(n3)N(COP(=O)(O)O)C(=O)C(C)(C)O4)n2)cc(OC)c1OC	10.1 ± 12%
Fc1cc(-c2cccc3ncc(-c4cnn(C5CCNCC5)c4)nc23)cc(F)c1CN1CCOCC1	82.1 ± 22%
CS(=O)(=O)CCNCc1ccc(-c2ccc3ncnc(Nc4ccc(OCc5cccc(C(F)(F)F)c5)cc4)c3c2)o1	-9.85 ± 16%
CC(C)c1ccc(Nc2nccc(-c3cnn4ncccc34)n2)cc1	-0.923 ± 0.22%
CNC(=O)c1ccccc1Sc1ccc2c(/C=C/c3ccccn3)n[nH]c2c1 [Axitinib]	-11.8 ± 14%
COc1cccc(-n2ncc3c(N/N=C/c4ccc(C)cc4)ncnc32)c1	-9.19 ± 0.67%
CCOc1ccc2c(-c3ccnc(Nc4cccc(C(F)(F)F)c4)n3)cnn2n1	-8.14 ± 6.9%
c1ccc2c(-c3cnn4cc(-c5ccc(N6CCNCC6)cc5)cnc34)ccnc2c1	24.6 ± 12%
COc1ccc(COc2cc3oc(=O)c4cc(C(C)O)ccc4c3cc2OC)cc1 (stereo not drawn) [Palomid 529]	18 ± 10%

Compound	growth inhibition
O=S(=O)(CCNCc1ccc(-c2ccc3ncnc(Nc4ccc(OCc5cccc(F)c5)c(Cl)c4)c3c2)o1)c1ccccc1	-0.141 ± 13%
COC(=O)c1ccc2c(c1)C(=Cc1cc(Br)c(O)c(Br)c1)C(=O)N2	12.4 ± 1.5%
NS(=O)(=O)c1ccc(N/N=C2\C(=O)Nc3ccc(C(=O)NCc4ccncc4)cc32)cc1	-9.46 ± 18%
O=C(Nc1ccc(Oc2ccc3[nH]c(NC(=O)c4ccco4)nc3c2)cc1)Nc1cc(C(F)(F)F)ccc1F	9.02 ± 5.9%
CCOc1cc2ncc(C#N)c(Nc3ccc(F)c(Cl)c3)c2cc1NC(=O)/C=C/CN(C)C [Pelitinib (EKB-569)]	14.9 ± 10%
CCn1c(-c2nonc2N)nc2c(C#CC(C)(C)O)ncc(OC[C@@H]3CCCN3)c21	74 ± 6.7%
COc1cc2ncn(-c3cc(OCc4ccccc4C(F)(F)F)c(C(C)=O)s3)c2cc1OC	11.2 ± 1.6%
NS(=O)(=O)c1ccc(N/N=C2\C(=O)Nc3cccc(CCc4ccncc4)c32)cc1	-4.56 ± 8.2%
COc1ccc2cc(-c3c(-c4ccncc4)nc(-c4ccc(S(C)(=O)=O)cc4C)n3C)ccc2c1	-1.1 ± 3.1%
Cc1c2ccc(N(C)c3ccnc(Nc4cccc(S(N)(=O)=O)c4)n3)cc2nn1C	2.52 ± 4.2%
CC(C)c1ccc2c(c1)NC(=O)/C2=N/Nc1ccc(S(N)(=O)=O)cc1	-0.275 ± 0.88%
O=C(NOCC1CC1)c1ccc(F)c(F)c1Nc1ccc(I)cc1Cl	8.54 ± 25%
Nc1ccc(C(=O)Nc2cccc(-c3nc(N4CCOCC4)c4oc5ncccc5c4n3)c2)cn1	31.1 ± 1.6%
COc1cc(N2CCN(C(C)C)CC2)ccc1Nc1nc(Nc2cccc(F)c2C(=O)O)c2cc[nH]c2n1	-0.452 ± 1.2%
NS(=O)(=O)c1ccc(N/N=C2\C(=O)Nc3ccc(C(=O)NCCc4c[nH]cn4)cc32)cc1	14.1 ± 4.2%
CCn1c(-c2nonc2N)nc2c(C#CC(C)(C)O)nc(OC[C@H](N)c3ccccc3)cc21	66.2 ± 2.7%
Cc1ccc(C(=O)NC(C)C)cc1-c1ccc(C(=O)NCC2CC2)cc1	-1.2 ± 0.17%
Cc1nc(N)sc1-c1ccnc(Nc2ccc(N3CCOCC3)cc2)n1	-5.25 ± 7.3%
CCN(CC)CCNC(=O)c1c(C)[nH]c(/C=C2\C(=O)Nc3ccc(F)cc32)c1C [Sunitinib Malate (Sutent)]	73.6 ± 12%
